{
  "source": "paper PMC5700166",
  "data": [
    {"target": "T1, GST-Nv-NF-kB (Cys allele) (Nematostella vectensis, UniProt E5G601 2-411)", "T1 sequence": "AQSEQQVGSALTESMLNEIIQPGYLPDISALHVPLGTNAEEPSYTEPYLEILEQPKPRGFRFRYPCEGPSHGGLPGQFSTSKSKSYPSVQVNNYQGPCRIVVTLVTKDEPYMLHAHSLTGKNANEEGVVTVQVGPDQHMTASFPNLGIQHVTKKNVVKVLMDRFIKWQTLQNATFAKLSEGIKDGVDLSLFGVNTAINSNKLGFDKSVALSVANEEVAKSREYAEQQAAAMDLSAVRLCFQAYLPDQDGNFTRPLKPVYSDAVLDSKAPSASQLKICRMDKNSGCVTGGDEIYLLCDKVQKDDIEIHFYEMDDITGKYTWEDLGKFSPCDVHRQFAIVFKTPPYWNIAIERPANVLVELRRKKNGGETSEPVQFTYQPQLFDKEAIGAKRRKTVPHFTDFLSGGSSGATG", "assay": "protein-binding microarray (PBM); PBM: ~300 nM protein, 6 mM HEPES pH 7.8, 80 mM KCl, 0.5 mM EDTA, 0.5 mM EGTA, 6% glycerol, 35 ng/ul poly-dIdC, 1% milk, 1 h, room temperature; high values mean tight binding", "settings": "dsDNA, one strand shown", "units": {"binding signal": "z-score"}, "values": [
      {"sequence": "CCGATTAACATCAAGGGCTTCCCTGATGTTAATCGGGTCTTGATTCGCTTGACGCTGCTG", "binding signal": 1.82},
      {"sequence": "CCGATTAACATCAATATTTCCCATGATGTTAATCGGGTCTTGATTCGCTTGACGCTGCTG", "binding signal": 3.85},
      {"sequence": "CCGATTAACATCAAAAACACCCCTGATGTTAATCGGGTCTTGATTCGCTTGACGCTGCTG", "binding signal": 3.9},
      {"sequence": "CCGATTAACATCAGAGAAGTCCCTGATGTTAATCGGGTCTTGATTCGCTTGACGCTGCTG", "binding signal": 6.22},
      {"sequence": "CCGATTAACATCAAAATAATCCCTGATGTTAATCGGGTCTTGATTCGCTTGACGCTGCTG", "binding signal": 4.62},
      {"sequence": "CCGATTAACATCAGGATAATCCCTGATGTTAATCGGGTCTTGATTCGCTTGACGCTGCTG", "binding signal": 3.01},
      {"sequence": "CCGATTAACATCAGGAGAATCCCTGATGTTAATCGGGTCTTGATTCGCTTGACGCTGCTG", "binding signal": 3.24},
      {"sequence": "CCGATTAACATCAGGGGAAGGGATGATGTTAATCGGGTCTTGATTCGCTTGACGCTGCTG", "binding signal": 4.77},
      {"sequence": "CCGATTAACATCAGGGACCGCCCTGATGTTAATCGGGTCTTGATTCGCTTGACGCTGCTG", "binding signal": 3.55},
      {"sequence": "CCGATTAACATCAGGAAGACCCCTGATGTTAATCGGGTCTTGATTCGCTTGACGCTGCTG", "binding signal": 3.08},
      {"sequence": "CCGATTAACATCAGGGATCCCCATGATGTTAATCGGGTCTTGATTCGCTTGACGCTGCTG", "binding signal": 4.8},
      {"sequence": "CCGATTAACATCACACCACCCCCTGATGTTAATCGGGTCTTGATTCGCTTGACGCTGCTG", "binding signal": 2.72},
      {"sequence": "CCGATTAACATCAAGGGTTTTCCTGATGTTAATCGGGTCTTGATTCGCTTGACGCTGCTG", "binding signal": 3.39},
      {"sequence": "CCGATTAACATCAGGGACAGCCCTGATGTTAATCGGGTCTTGATTCGCTTGACGCTGCTG", "binding signal": 4.69},
      {"sequence": "CCGATTAACATCACGAGTTTCCCTGATGTTAATCGGGTCTTGATTCGCTTGACGCTGCTG", "binding signal": 4.31},
      {"sequence": "CCGATTAACATCAGGAGTTTACCTGATGTTAATCGGGTCTTGATTCGCTTGACGCTGCTG", "binding signal": 1.18},
      {"sequence": "CCGATTAACATCAGGGATTTACCTGATGTTAATCGGGTCTTGATTCGCTTGACGCTGCTG", "binding signal": 5.65},
      {"sequence": "CCGATTAACATCAGGCCACCCCCTGATGTTAATCGGGTCTTGATTCGCTTGACGCTGCTG", "binding signal": 2.49},
      {"sequence": "CCGATTAACATCACGGGACTTCCTGATGTTAATCGGGTCTTGATTCGCTTGACGCTGCTG", "binding signal": 6.03},
      {"sequence": "CCGATTAACATCAGGGTTTTCCATGATGTTAATCGGGTCTTGATTCGCTTGACGCTGCTG", "binding signal": 2.18},
      {"sequence": "CCGATTAACATCAGGGCTTTACCTGATGTTAATCGGGTCTTGATTCGCTTGACGCTGCTG", "binding signal": 2.29},
      {"sequence": "CCGATTAACATCAAGGGCATTCCTGATGTTAATCGGGTCTTGATTCGCTTGACGCTGCTG", "binding signal": 1},
      {"sequence": "CCGATTAACATCAGGGCGTCCCCTGATGTTAATCGGGTCTTGATTCGCTTGACGCTGCTG", "binding signal": 5.76},
      {"sequence": "CCGATTAACATCAGGGGTTTACCTGATGTTAATCGGGTCTTGATTCGCTTGACGCTGCTG", "binding signal": 5.44},
      {"sequence": "CCGATTAACATCAACCCCCGGCTTGATGTTAATCGGGTCTTGATTCGCTTGACGCTGCTG", "binding signal": 2.37},
      {"sequence": "CCGATTAACATCAATGGGATTCCTGATGTTAATCGGGTCTTGATTCGCTTGACGCTGCTG", "binding signal": 1.13},
      {"sequence": "CCGATTAACATCAGGAATCACCCTGATGTTAATCGGGTCTTGATTCGCTTGACGCTGCTG", "binding signal": 2.05},
      {"sequence": "CCGATTAACATCAGGAACATCCCTGATGTTAATCGGGTCTTGATTCGCTTGACGCTGCTG", "binding signal": 1.39},
      {"sequence": "CCGATTAACATCACGGGACATACTGATGTTAATCGGGTCTTGATTCGCTTGACGCTGCTG", "binding signal": 1.3},
      {"sequence": "CCGATTAACATCACGGAAGTCCCTGATGTTAATCGGGTCTTGATTCGCTTGACGCTGCTG", "binding signal": 5.39},
      {"sequence": "CCGATTAACATCAAAAAAATACCTGATGTTAATCGGGTCTTGATTCGCTTGACGCTGCTG", "binding signal": 2.83},
      {"sequence": "CCGATTAACATCAAGCAATTCCCTGATGTTAATCGGGTCTTGATTCGCTTGACGCTGCTG", "binding signal": 4.28},
      {"sequence": "CCGATTAACATCAGGCGTCCCCCTGATGTTAATCGGGTCTTGATTCGCTTGACGCTGCTG", "binding signal": 5.07},
      {"sequence": "CCGATTAACATCACGGAAAACCCTGATGTTAATCGGGTCTTGATTCGCTTGACGCTGCTG", "binding signal": 2.07},
      {"sequence": "CCGATTAACATCAGGGAACTACATGATGTTAATCGGGTCTTGATTCGCTTGACGCTGCTG", "binding signal": 1.1},
      {"sequence": "CCGATTAACATCAGGCGAGTCCCTGATGTTAATCGGGTCTTGATTCGCTTGACGCTGCTG", "binding signal": 3.12},
      {"sequence": "CCGATTAACATCAGGGGATCCCATGATGTTAATCGGGTCTTGATTCGCTTGACGCTGCTG", "binding signal": 5.1},
      {"sequence": "CCGATTAACATCAGGAAAAACCCTGATGTTAATCGGGTCTTGATTCGCTTGACGCTGCTG", "binding signal": 5.86},
      {"sequence": "CCGATTAACATCAGGGGGTCTACTGATGTTAATCGGGTCTTGATTCGCTTGACGCTGCTG", "binding signal": 2.44}
    ]},
    {"target": "T2, GST-Co-NF-kB (Capsaspora owczarzaki, UniProt F1ARL5 200-546)", "T2 sequence": "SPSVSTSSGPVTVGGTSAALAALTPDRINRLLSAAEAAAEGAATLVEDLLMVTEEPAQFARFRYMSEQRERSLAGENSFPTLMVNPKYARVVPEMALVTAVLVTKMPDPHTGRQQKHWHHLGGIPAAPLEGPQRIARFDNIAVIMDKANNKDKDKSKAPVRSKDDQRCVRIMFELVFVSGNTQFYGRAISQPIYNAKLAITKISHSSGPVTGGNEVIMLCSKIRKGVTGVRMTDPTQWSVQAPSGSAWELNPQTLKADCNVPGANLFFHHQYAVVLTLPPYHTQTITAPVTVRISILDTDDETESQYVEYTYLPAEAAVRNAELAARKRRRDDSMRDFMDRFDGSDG", "assay": "protein-binding microarray (PBM); PBM: ~300 nM protein, 6 mM HEPES pH 7.8, 80 mM KCl, 0.5 mM EDTA, 0.5 mM EGTA, 6% glycerol, 35 ng/ul poly-dIdC, 1% milk, 1 h, room temperature; Ap Aiptasia and Nv Nematostella (sea anemones) / Co Capsaspora / Aq Amphimedon (sponge) / Dm Drosophila / Hu human; RHD is the Rel homology domain; high values mean tight binding", "settings": "dsDNA, one strand shown", "units": {"binding signal": "z-score"}, "values": [
      {"sequence": "CCGATTAACATCAATATTTCCCATGATGTTAATCGGGTCTTGATTCGCTTGACGCTGCTG", "binding signal": 5.1},
      {"sequence": "CCGATTAACATCAAAAACACCCCTGATGTTAATCGGGTCTTGATTCGCTTGACGCTGCTG", "binding signal": 3.98},
      {"sequence": "CCGATTAACATCAAAATAATCCCTGATGTTAATCGGGTCTTGATTCGCTTGACGCTGCTG", "binding signal": 2.45},
      {"sequence": "CCGATTAACATCAGGATAATCCCTGATGTTAATCGGGTCTTGATTCGCTTGACGCTGCTG", "binding signal": 1.51},
      {"sequence": "CCGATTAACATCAGGGGAAGGGATGATGTTAATCGGGTCTTGATTCGCTTGACGCTGCTG", "binding signal": 3.96},
      {"sequence": "CCGATTAACATCAGGGATCCCCATGATGTTAATCGGGTCTTGATTCGCTTGACGCTGCTG", "binding signal": 3.74},
      {"sequence": "CCGATTAACATCACACCACCCCCTGATGTTAATCGGGTCTTGATTCGCTTGACGCTGCTG", "binding signal": 2.88},
      {"sequence": "CCGATTAACATCACGAGTTTCCCTGATGTTAATCGGGTCTTGATTCGCTTGACGCTGCTG", "binding signal": 3.63},
      {"sequence": "CCGATTAACATCAGGCCACCCCCTGATGTTAATCGGGTCTTGATTCGCTTGACGCTGCTG", "binding signal": 2.66},
      {"sequence": "CCGATTAACATCAGGGCGTCCCCTGATGTTAATCGGGTCTTGATTCGCTTGACGCTGCTG", "binding signal": 2.03},
      {"sequence": "CCGATTAACATCAGGGGTTTACCTGATGTTAATCGGGTCTTGATTCGCTTGACGCTGCTG", "binding signal": 1.56},
      {"sequence": "CCGATTAACATCAACCCCCGGCTTGATGTTAATCGGGTCTTGATTCGCTTGACGCTGCTG", "binding signal": 2.79},
      {"sequence": "CCGATTAACATCAAGCAATTCCCTGATGTTAATCGGGTCTTGATTCGCTTGACGCTGCTG", "binding signal": 2.25},
      {"sequence": "CCGATTAACATCAGGCGTCCCCCTGATGTTAATCGGGTCTTGATTCGCTTGACGCTGCTG", "binding signal": 4.12},
      {"sequence": "CCGATTAACATCAGGGAACTACATGATGTTAATCGGGTCTTGATTCGCTTGACGCTGCTG", "binding signal": 1.62},
      {"sequence": "CCGATTAACATCAGGGGATCCCATGATGTTAATCGGGTCTTGATTCGCTTGACGCTGCTG", "binding signal": 2.81},
      {"sequence": "CCGATTAACATCAGGGGGTCTACTGATGTTAATCGGGTCTTGATTCGCTTGACGCTGCTG", "binding signal": 1.58}
    ]}
  ]
}
